MITF inh – MITF inhibitors, primary screen, biochemical, AlphaScreen, human | Microphthalmia-associated transcription factor (Homo sapiens), O75030 | AlphaScreen MITF homodimerization, bead proximity signal | inhibition, % at 2.6 µM | 0.91% of 650,000 active | AID 1259374, 2018; in the data active = inhibition above about 50%
Target sequence (O75030 whole entry, looked up): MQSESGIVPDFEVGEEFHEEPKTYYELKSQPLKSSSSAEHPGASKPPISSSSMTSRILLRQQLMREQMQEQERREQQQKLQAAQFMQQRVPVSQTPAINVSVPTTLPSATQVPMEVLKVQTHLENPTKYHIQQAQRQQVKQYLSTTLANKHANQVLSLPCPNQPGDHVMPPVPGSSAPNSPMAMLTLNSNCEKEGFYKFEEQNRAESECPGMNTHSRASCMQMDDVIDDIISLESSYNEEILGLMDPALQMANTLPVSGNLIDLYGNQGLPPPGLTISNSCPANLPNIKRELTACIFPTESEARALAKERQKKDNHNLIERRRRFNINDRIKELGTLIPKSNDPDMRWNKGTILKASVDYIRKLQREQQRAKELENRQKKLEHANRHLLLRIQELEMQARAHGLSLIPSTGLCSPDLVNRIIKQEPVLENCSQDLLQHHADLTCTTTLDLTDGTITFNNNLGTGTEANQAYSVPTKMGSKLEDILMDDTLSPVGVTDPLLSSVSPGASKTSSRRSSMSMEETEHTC
FBW7 activator – FBW7 E3 ligase activators, primary screen, biochemical, AlphaScreen, human; normalized activity (activation), % at 26.1 µM; AlphaScreen FBW7–phospho-cyclin E peptide binding, activator screen; 0.13% of 650,000 active; in the data active = normalized activity above about 1.9%;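 also: purified mutant Fbw7 with reduced substrate affinity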
GPR151 ag – activators of human GPR151, primary screen, cell-based, PathHunter beta-arrestin, luminescence; PathHunter beta-arrestin GPR151 cells; activation, % at 11.2 µM; 1% of 650,000 active; in the data active = activation above about 4.9%
TEAD-YAP block – TEAD-YAP interaction inhibition, primary screen, TEAD-YAP interaction inhibitor project, luminescence, HEK-TIYL cells; TEAD-Gal4/YAP UAS-luciferase luminescence; inhibition, % at 9.12 µM; 1.4% of 640,000 active; AID 1259422, 2018; in the data active = inhibition above about 32%
Numbers stand for hits. Shown are actives, neighbours in structure and some others; about 3.5% of the full set was active somewhere.

`O=C(O)CCC(=O)N(Cc1cccnc1)Cc1cccc(F)c1` gave MITF inh inactive, FBW7 activator inactive, GPR151 ag inactive and TEAD-YAP block 49.
COc1cccc(/C=N/NC(=O)c2cccc(Cn3cccn3)c2)c1O was read as MITF inh inactive, FBW7 activator inactive, GPR151 ag inactive and TEAD-YAP block inactive.
CCOc1ccccc1NC(=O)c1c(N)sc2c1CCCC2 was read as MITF inh inactive, FBW7 activator inactive, GPR151 ag inactive and TEAD-YAP block inactive.
c1cc(Nc2nc(NCCN3CCOCC3)c3ncn(-c4ccsc4)c3n2)ncn1 was read as MITF inh inactive, FBW7 activator inactive, GPR151 ag inactive and TEAD-YAP block 37.
For CC(=O)NCCc1ccc(C(=O)CCl)cc1 the results were MITF inh inactive, FBW7 activator inactive, GPR151 ag inactive and TEAD-YAP block inactive.
`COc1ccccc1C(c1ccc(C)o1)c1ccc(C)o1` gave MITF inh inactive, FBW7 activator inactive, GPR151 ag inactive and TEAD-YAP block inactive.
`c1ccc(-n2cccn2)c(Nc2ccnc(Nc3ccc(N4CCOCC4)cc3)c2)c1` gave MITF inh inactive, FBW7 activator inactive, GPR151 ag inactive and TEAD-YAP block 40.
Screening CN(Cc1cscn1)Cc1ccc(C(=O)NC2c3ccccc3-c3ccccc32)c(=O)[nH]1 returned MITF inh inactive, FBW7 activator inactive, GPR151 ag inactive and TEAD-YAP block inactive.
Screening Cc1csc(=O)n1CCOC(=O)c1ccc(Br)cc1 returned MITF inh inactive, FBW7 activator inactive, GPR151 ag inactive and TEAD-YAP block inactive.
For COc1ccc(CNc2ccnc3c(-c4ccc(OC)cc4)cnn23)cc1 the results were MITF inh inactive, FBW7 activator inactive, GPR151 ag inactive and TEAD-YAP block inactive.
For C=CCN=c1scc(-c2ccco2)n1/N=C/c1ccc(O)c(O)c1O the results were MITF inh inactive, FBW7 activator inactive, GPR151 ag inactive and TEAD-YAP block 55.
Cc1ccc(CNC(=O)C2CCN(C(=O)c3ccc(C)cc3)CC2)cc1 was read as MITF inh inactive, FBW7 activator inactive, GPR151 ag inactive and TEAD-YAP block inactive.
CC[C@]1(O)C[C@H]2CN(CCc3c([nH]c4ccccc34)[C@H](C)[C@H]2c2cc3c(cc2OC)N(C=O)[C@H]2[C@@](O)(C(=O)OC)[C@H](C)[C@]4(CC)C=CCN5CC[C@]32[C@@H]54)C1 was read as MITF inh inactive, FBW7 activator inactive, GPR151 ag inactive and TEAD-YAP block 56.
Screening CS(=O)(=O)c1cncnc1C1CCCN(C(=O)N2CCCC2)C1 (centres undefined) returned MITF inh inactive, FBW7 activator inactive, GPR151 ag inactive and TEAD-YAP block inactive.
`Cc1ccc(/C=C2\SC(=S)N(CCCC(=O)O)C2=O)o1` gave MITF inh inactive, FBW7 activator inactive, GPR151 ag inactive and TEAD-YAP block 52.7.
`CCOC(=O)C1C(=O)C=C(c2cccc(OC)c2)CC1c1ccccc1C` (centres undefined) gave MITF inh inactive, FBW7 activator inactive, GPR151 ag inactive and TEAD-YAP block inactive.
For Cc1c(Cl)cccc1NC(=O)CC(NCCCN(C)C)C(=O)O (centres undefined) the results were MITF inh inactive, FBW7 activator inactive, GPR151 ag inactive and TEAD-YAP block inactive.
For O=C(Nc1cc(-c2ccncc2)c[nH]c1=O)C1Cc2c(ccc3ccccc23)O1 (centres undefined) the results were MITF inh inactive, FBW7 activator inactive, GPR151 ag inactive and TEAD-YAP block 32.8.
For CCOC1=NN(c2ccc([N+](=O)[O-])cc2)C(=O)/C1=C\c1ccc(Cl)cc1 the results were MITF inh inactive, FBW7 activator inactive, GPR151 ag inactive and TEAD-YAP block inactive.
`CCN(CC)C(=O)Cn1cnc2sc(C(=O)Nc3nc4ccccc4s3)c(C)c2c1=O` gave MITF inh inactive, FBW7 activator inactive, GPR151 ag inactive and TEAD-YAP block 80.
Screening CCOC(=O)/C(=C(\C)O)C1(C(C#N)C(N)=O)CCCCC1 (centres undefined) returned MITF inh inactive, FBW7 activator inactive, GPR151 ag inactive and TEAD-YAP block inactive.
`CC(C)(C)c1ccc(CN[C@H]2C[C@H]3C(=O)N[C@@H](CCCCN)C(=O)N3C2)cc1` gave MITF inh inactive, FBW7 activator inactive, GPR151 ag inactive and TEAD-YAP block inactive.
For COc1ccc(COC(=O)C2=C(C)NC3=C(C(=O)CC(C)(C)C3)C2c2cc(Cl)c(O)c(OC)c2)cc1 (centres undefined) the results were MITF inh inactive, FBW7 activator inactive, GPR151 ag inactive and TEAD-YAP block inactive.
COc1cc(C(=O)/C=C/Nc2ccc(C)cc2O)cc(OC)c1OC was read as MITF inh inactive, FBW7 activator inactive, GPR151 ag inactive and TEAD-YAP block 49.
Screening COc1cc(Br)c(/C=C2\C(=O)N(c3ccccc3)N=C2C)cc1OC returned MITF inh inactive, FBW7 activator inactive, GPR151 ag inactive and TEAD-YAP block inactive.
Screening COc1ccc(NCc2ccc(O)c3ncccc23)cc1 returned MITF inh 73, FBW7 activator inactive, GPR151 ag inactive and TEAD-YAP block inactive.
For COc1ccc(C(=O)N2CCN(Cc3ccc4c(c3)OCO4)CC2)cc1[N+](=O)[O-] the results were MITF inh inactive, FBW7 activator inactive, GPR151 ag inactive and TEAD-YAP block 45.
For O=C(Nn1c(SCC(=O)N2CCN(c3ccccc3)CC2)nc2ccccc2c1=O)c1ccc(F)cc1 the results were MITF inh inactive, FBW7 activator inactive, GPR151 ag inactive and TEAD-YAP block inactive.
`Cc1ncn(-c2ccc(Nc3nccc(-c4ccc(C#N)c(N5CCCC5)c4)n3)cc2)n1` gave MITF inh inactive, FBW7 activator inactive, GPR151 ag inactive and TEAD-YAP block inactive.
COc1cccc(C2C3=C(NCCN=C3c3ccc(Cl)cc3)C(=O)N2c2ccccc2)c1 (centres undefined) was read as MITF inh inactive, FBW7 activator inactive, GPR151 ag inactive and TEAD-YAP block 58.2.
`Cc1ccccc1CN1CCCN(C)CC1` gave MITF inh inactive, FBW7 activator inactive, GPR151 ag inactive and TEAD-YAP block inactive.
Cc1nc2ncccn2c1-c1csc(Nc2cccc(Cl)c2C)n1 was read as MITF inh inactive, FBW7 activator inactive, GPR151 ag inactive and TEAD-YAP block 38.
Screening Cc1cc(C)n(-c2cccc(CN3CCCC(CNC(=O)c4cccnc4)C3)c2)n1 (centres undefined) returned MITF inh inactive, FBW7 activator inactive, GPR151 ag inactive and TEAD-YAP block inactive.
For Cc1ccc(S(=O)(=O)NC[C@@H]2CC3C=CC2C3)cc1 (some centres undefined) the results were MITF inh inactive, FBW7 activator inactive, GPR151 ag inactive and TEAD-YAP block inactive.
For Nc1cc(C(=O)OCC(=O)NC23CC4CC(CC(C4)C2)C3)ccc1Cl the results were MITF inh inactive, FBW7 activator inactive, GPR151 ag inactive and TEAD-YAP block inactive.
